# Only a selection was taken, and hits are over-represented in it overall.
# ST2 IL33 inh – IL1RL1 inhibition; AlphaLISA ST2-Fc/biotin-IL-33 interaction, 1 h; inhibition, % for hits at 17 µM; hit rate 2.3% among 78,000; AID 1259354; in the data active means inhibition above about 30%
# Target sequence (Q01638 whole entry, looked up): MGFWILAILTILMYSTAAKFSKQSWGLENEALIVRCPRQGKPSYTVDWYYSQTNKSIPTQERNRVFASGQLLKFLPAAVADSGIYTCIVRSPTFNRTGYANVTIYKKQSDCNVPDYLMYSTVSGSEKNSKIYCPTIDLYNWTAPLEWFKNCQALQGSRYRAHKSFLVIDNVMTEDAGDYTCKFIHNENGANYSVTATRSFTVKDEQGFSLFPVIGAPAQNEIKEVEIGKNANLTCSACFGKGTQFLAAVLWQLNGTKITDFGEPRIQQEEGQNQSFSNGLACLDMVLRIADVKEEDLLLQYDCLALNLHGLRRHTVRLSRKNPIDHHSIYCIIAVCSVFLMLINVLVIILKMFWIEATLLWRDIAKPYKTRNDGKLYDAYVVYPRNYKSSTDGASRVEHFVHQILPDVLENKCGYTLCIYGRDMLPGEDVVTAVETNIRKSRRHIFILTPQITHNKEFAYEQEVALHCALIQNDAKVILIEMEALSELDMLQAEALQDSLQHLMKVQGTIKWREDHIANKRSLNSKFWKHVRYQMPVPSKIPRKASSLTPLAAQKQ
# Starred values were filed as active, the others as inactive; i = inactive; ! = a repeat was not active.
SMILES,ST2 IL33 inh
COC(=O)c1cccc(-c2cc(Cl)c3c(c2)CC(CNC(=O)CCn2ccc(C)n2)O3)c1 (stereo not given),i
COc1ccc(-c2noc(CCC(=O)N(C)c3ccc(Br)cc3)n2)cc1,i
COc1ccc(N=Cc2c(O)c([N+](=O)[O-])cc3oc4c(c23)CCCC4)cc1,i
COc1ccc2cc3cc(C(=O)NCCCN4CCN(C)CC4)oc3nc2c1,i
Cn1cc(/C=C2\C(=O)NN(c3ccccc3)C2=O)c2ccccc21,i
O=C(CNC(=O)Cn1ccc2ccccc2c1=O)NCC1COc2ccccc2O1 (stereo not given),i
CCOC(=O)C(C)(C)Sc1nc2c(c(=O)n1-c1ccc(OCC)cc1)SCC2,43%*
Cc1ccc(NC(=O)c2ccc(Cl)cc2Cl)cc1[N+](=O)[O-],i
CCOc1ccc(C(=O)NC(C)(C)C)cc1[N+](=O)[O-],i
CN(Cc1nc2ccccc2[nH]1)C(=O)C1CCC(=O)N(CCCc2ccccc2)C1 (stereo not given),i
CC(=O)n1cc(/C=C2\N=C(c3ccccc3C)OC2=O)c2cc(Br)ccc21,i
CC(C)CC(=O)N(C)CCc1ccccn1,i
COc1ccc2c(=O)c(-c3ccccc3Cl)c(C(F)(F)F)oc2c1,i
CN(C(=O)N1CCN(C(=O)N(C)c2ccccc2)CC1)c1ccccc1,i
CC(=O)Nc1cc(C)c2c(=O)oc3ccccc3c2n1,i
Cc1nc2c(ccc3nc(NC(=O)c4ccc5c(c4)OCCO5)sc32)s1,i
c1ccc2oc(CN3Cc4[nH]cnc4C[C@H]3c3nc(-c4ccc5c(c4)OCO5)no3)cc2c1,61%*
Cc1cccc(NC(c2ccc(F)cc2)c2ccc3cccnc3c2O)n1 (stereo not given),30%*
O=C(Nc1cccc(F)c1)Nc1ccc(=O)n2c1[C@@H]1C[C@@H](CN(C(=O)COc3ccccc3)C1)C2,i
Fc1ccccc1Cc1noc(CNCc2cn3cccnc3n2)n1,i
CC(=O)Nc1ccc(N=Cc2cc(Br)cc(Cl)c2O)cc1,i
COC[C@H]1CCCN1C(=O)C[C@@H]1O[C@H](CNC(=O)c2ccco2)[C@@H](O)[C@H]1O,i
Cc1cc(N2N=C(c3ccccc3)CC2=O)nc(-c2ccccc2O)n1,31%*
COCc1cc(=O)[nH]c(SCC(=O)Nc2ccc(C)c(C)c2)n1,i
C=CCc1cc(C)ccc1OCCNC(C)C,i
SMILES,ST2 IL33 inh
CN1CCN(C(=O)c2cc3c(=O)oc4ccccc4c3s2)CC1,i
Cc1ccc(/C=C(\C#N)c2nc(-c3ccc([N+](=O)[O-])cc3)cs2)cc1,i
COc1ccccc1NC(=O)c1ccc(OCc2ccccc2)cc1,i
C=CCOc1ccc(/C=C2\C(=O)NN(c3cccc(Br)c3)C2=O)cc1OC,34%*
Fc1ccccc1N1CCN(Cc2ccco2)CC1,i
Cc1ccc(-c2csc(/C(C#N)=C/c3ccccc3[N+](=O)[O-])n2)c(C)c1,57%*
COc1ccc(Nc2cc(C)nc(Nc3ccc(NC(=O)C4CCCCC4)cc3)n2)cc1,34%*
Cc1cccc(C(=O)Oc2ccc(C)cc2-n2nc3ccccc3n2)c1,i
C=CCOc1ccc(-n2ccnc2)cc1CO,i
CC(=O)c1ccc(NC(=O)c2ccc3nc(-c4ccco4)c(-c4ccco4)nc3c2)cc1,40%*
COCCCNC(=O)CN1C(=O)/C(=C\c2ccc(C(F)(F)F)cc2)Sc2ccccc21,i
O=C(Nc1ccsc1)N[C@H]1C[C@H]2C(=O)NC[C@@H](CCC(=O)N3CCN(c4ccccn4)CC3)N2C1,52%*
COc1ccc2c(c1OC)C(=O)OC2Nc1ccc(F)cc1 (stereo not given),i
COc1ccc(CN(C)C(=O)c2cc3n(n2)CCCNC3)c2cccnc12,i
CN(C)c1ccc(C2C(C(=O)c3cc4ccccc4o3)=C(O)C(=O)N2CCN2CCOCC2)cc1 (stereo not given),i
Cc1ccc(C)c(S(=O)(=O)N2CCN(c3nc(C)cc(Nc4ccccc4)n3)CC2)c1,i
COc1ccc(C(=O)c2cnc(C(C)C)n2C)cc1,i
Nc1cccc(C(=O)Nc2ccccc2Cl)c1,i
CC(=O)Nc1sc2c(c1C#N)CCCC2,i
COc1ccccc1/C=c1\sc2nnc(-c3ccc(C)cc3)n2c1=O,i
O=C(CSc1nc2c([nH]c3ccccc32)c(=O)n1-c1cccc(Cl)c1)N1CCOCC1,35%*
CNc1nc(C(=O)N2CCC3(CC2)C(=O)N(C)c2ccccc23)cs1,i
CC(N)=NS(=O)(=O)c1ccc(Cl)cc1,i
CCOC(=O)N1CCN(C(=O)c2ccc(N3CCC(NC4Cc5ccccc5C4)CC3)cc2)CC1,i
CC(C)c1ccc(NC(=O)O[C@@H]2CO[C@H]3[C@@H]2OC[C@@H]3NC(=O)Nc2cccc(C#N)c2)cc1,i
Cc1cc(NC(=O)c2ccc3c(c2)OCO3)nc2c1c(=O)oc1ccccc12,i
